This is part of a sample that, as a whole, favours compounds with a hit. Of some 83,000 tested, about 20% had one in any assay.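 Growth was measured after 48 h exposure to one concentration of compound in 96-well plates. Values under 10 count as active.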 Values without a mark were called inactive. Active and inactive are the calls of the source.

Experimental findings from PubChem BioAssay (NCI) are described below.

Test systems include HCT-15 colon; HT29 colon; SNB-75 CNS; SNB-19 CNS; U251 CNS; PC-3 prostate; SK-MEL-5 melanoma; UACC-62 melanoma; LOX IMVI melanoma; SK-MEL-28 melanoma; SK-MEL-2 melanoma; EKVX NSCLC; SN12C renal; UO-31 renal; TK-10 renal; ACHN renal; CAKI-1 renal; A498 renal; MOLT-4 leukemia; CCRF-CEM leukemia.
Common to all, as to assay: NCI-60 one-dose screen, 48 h (100 = growth as untreated, 0 = no growth, -100 = all killed)
Common to all, as to conditions: 10 µM unless noted

Consider `Nc1nn(C(=O)Nc2ccc(Cc3ccccc3)cc2)c2ccc(Cl)cc12`, for which the growth is 36.6% with HCT-15 colon; 74% in the assay on HT29 colon; 122% with SNB-75 CNS; 83.4% in the assay with SNB-19 CNS; 65.9% in the assay with U251 CNS; 74.7% in the assay on PC-3 prostate. The growth in the assay on SK-MEL-5 melanoma was 35.9%; with UACC-62 melanoma, 13.3%; in the assay with LOX IMVI melanoma, 39%; in the assay with SK-MEL-28 melanoma, 106%; in the assay with SK-MEL-2 melanoma, 68.7%; in the assay with EKVX NSCLC it was 70%. Besides, the growth was 64.2% in the assay on SN12C renal; 43.5% in the assay with UO-31 renal; 79.7% in the assay on TK-10 renal; 39.9% in the assay with ACHN renal; 44% in the assay on CAKI-1 renal; 106% with A498 renal. The growth with MOLT-4 leukemia was 25.6%.
For `O=C(Nc1nc2ccc(F)cc2s1)c1cccnc1Nc1ccc(Cl)cc1Cl`, the growth is 16.9% in the assay with HCT-15 colon; 7.92% (active) with HT29 colon; 34.7% in the assay with SNB-75 CNS; 20.2% in the assay on SNB-19 CNS; 15.8% with U251 CNS; 3.63% (active) in the assay on PC-3 prostate. Besides, the growth in the assay on SK-MEL-5 melanoma is -2.74% (active); in the assay with UACC-62 melanoma, 20.1%; in the assay with LOX IMVI melanoma, 32.5%; in the assay with SK-MEL-28 melanoma it was 37.8%; in the assay with SK-MEL-2 melanoma, 43.5%; in the assay with EKVX NSCLC, 1.03% (active). Also, the growth was 9.61% (active) in the assay on SN12C renal; 28.5% in the assay on UO-31 renal; 11.4% with TK-10 renal; 27.5% with ACHN renal; -0.286% (active) in the assay with CAKI-1 renal; -4.34% (active) in the assay with A498 renal. The growth in the assay with MOLT-4 leukemia is 46%.
As to `Nc1nc(Cl)cc(=O)n1Cc1ccccc1`, the growth in the assay on HCT-15 colon is 98.3%; in the assay on HT29 colon, 103%; with SNB-75 CNS, 82.3%; in the assay on SNB-19 CNS it was 93.7%; in the assay on U251 CNS, 101%; in the assay on PC-3 prostate, 95.7%. The growth was 108% in the assay on SK-MEL-5 melanoma; 88.6% in the assay on UACC-62 melanoma; 92.1% in the assay on LOX IMVI melanoma; 108% with SK-MEL-28 melanoma; 105% in the assay with SK-MEL-2 melanoma; 94.1% with EKVX NSCLC. In addition, the growth in the assay with SN12C renal was 90.9%; with UO-31 renal it was 82.9%; in the assay on TK-10 renal, 92.7%; with ACHN renal, 107%; in the assay on CAKI-1 renal, 85.3%; with A498 renal it was 99.4%. Further, the results for the growth in the assay on CCRF-CEM leukemia and with MOLT-4 leukemia were 98.7% and 86.8%, respectively.
Take `Brc1c[n+](Cc2ccc3ccccc3c2)cn1Cc1ccc2ccccc2c1`: the growth is 93.6% in the assay on HCT-15 colon; 7.66% (active) in the assay with HT29 colon; -30.8% (active) in the assay with SNB-75 CNS; 17.3% in the assay on SNB-19 CNS; 21.5% in the assay with U251 CNS; 8.5% (active) with PC-3 prostate. The growth is -85.2% (active) in the assay on SK-MEL-5 melanoma; -59.8% (active) with UACC-62 melanoma; -89% (active) with LOX IMVI melanoma; -3.7% (active) with SK-MEL-28 melanoma; 17.3% in the assay with SK-MEL-2 melanoma; 60.1% in the assay with EKVX NSCLC. For the same compound, the growth in the assay with SN12C renal is 37.6%; in the assay on UO-31 renal it was 77.4%; in the assay with TK-10 renal, 43.6%; in the assay on ACHN renal it was 90.6%; in the assay with CAKI-1 renal it was 38.4%; in the assay with A498 renal, -0.664% (active). The growth in the assay on CCRF-CEM leukemia is 5.13% (active); in the assay on MOLT-4 leukemia, 12.6%.
For the compound `C=C1C(=O)O[C@H]2[C@H]1CC/C(COC(=O)CCC(=O)NCCOCCOCC(=O)Nc1ccc(OC)c(C(N)=O)c1O)=C\CC[C@@]1(C)O[C@@H]21`, the growth in the assay with HCT-15 colon was 92.3%; in the assay with HT29 colon it was 101%; in the assay with SNB-75 CNS it was 95.6%; in the assay with SNB-19 CNS it was 99%; in the assay with U251 CNS, 94.9%; in the assay on PC-3 prostate, 101%. Further, the growth was 102% in the assay with SK-MEL-5 melanoma; 89.2% in the assay on UACC-62 melanoma; 87.7% in the assay with LOX IMVI melanoma; 93.2% in the assay with SK-MEL-28 melanoma; 89.7% with SK-MEL-2 melanoma; 94.4% in the assay on EKVX NSCLC. Further, the growth was 92.7% in the assay on SN12C renal; 92% in the assay with UO-31 renal; 96% in the assay with TK-10 renal; 87.3% in the assay on ACHN renal; 81.2% in the assay on CAKI-1 renal; 101% in the assay with A498 renal. The growth with CCRF-CEM leukemia is 53.7%; in the assay with MOLT-4 leukemia, 97.1%.
On to `COc1ccc2c(c1)/C(=C/c1sc(=S)n(Cc3ccco3)c1O)C=N2`, for which the growth was 17.8% in the assay with HCT-15 colon; 15.8% with HT29 colon; 1.19% (active) in the assay on SNB-75 CNS; 44.5% with SNB-19 CNS; 37% in the assay on U251 CNS; 61.6% in the assay on PC-3 prostate. In addition, the growth in the assay with SK-MEL-5 melanoma is 52.2%; in the assay with UACC-62 melanoma it was 38.9%; in the assay on LOX IMVI melanoma, 35.9%; in the assay on SK-MEL-28 melanoma, 47.4%; in the assay on SK-MEL-2 melanoma it was 27%; in the assay with EKVX NSCLC it was 60.2%. Further, the growth was 32.7% in the assay on SN12C renal; 58.6% with UO-31 renal; 77.6% in the assay with TK-10 renal; 40.6% in the assay with ACHN renal; 39.3% in the assay on CAKI-1 renal; -9.18% (active) in the assay on A498 renal. The results for the growth in the assay with CCRF-CEM leukemia and with MOLT-4 leukemia were 18.3% and 29.2%, respectively.
Take `COc1cc(Nc2cn[nH]c2-c2ccc(Cl)cc2)cc(OC)c1OC`: the growth was 35.9% in the assay on HCT-15 colon; 15% in the assay with HT29 colon; -9.76% (active) with SNB-75 CNS; 56% with SNB-19 CNS; 35.3% with U251 CNS; 56.4% with PC-3 prostate. The growth with SK-MEL-5 melanoma was 39.1%; in the assay with UACC-62 melanoma, 23.2%; with LOX IMVI melanoma, 41.6%; with SK-MEL-28 melanoma, 46.2%; in the assay on SK-MEL-2 melanoma, 32.4%; in the assay on EKVX NSCLC it was 62.7%. In addition, the growth in the assay on SN12C renal is 52.5%; in the assay with UO-31 renal, 32.3%; in the assay with TK-10 renal it was 67%; with ACHN renal, 71.1%; in the assay on CAKI-1 renal, 59.9%; in the assay on A498 renal, 43.3%. Moreover, the growth is 24.3% in the assay with CCRF-CEM leukemia and 19.7% with MOLT-4 leukemia.
